Measurements reported in PubChem BioAssay AID1949 (Southern Research Institute, 2009).
Screen size: about 100,000 compounds; about 1,600 (1.6%) were called active. Roughly 3% stayed inconclusive and do not appear here. How the calls were made is not given here. Only a sample is shown.

Assay: Mycobacterium tuberculosis H37Rv growth inhibition, cell based, confirmatory dose response (AID 1949);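 on inhibition: bacteria grown 7 days with compound before Alamar blue readout; 0% = untreated bacteria wells and 100% = bacteria with saturating antibiotic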
Conditions: M. tuberculosis H37Rv growth inhibition; active compounds read high

SMILES	inhibition
CCOc1ccc(N2C(=O)CC(NCCNC(=O)c3ccc(Cl)cc3)C2=O)cc1 (configuration not stated)	2.16% (inactive)
Cc1cc(C(=O)NC2CCCc3ccccc32)no1 (configuration not stated)	inactive
COc1ccc(NC(=O)CSc2nnnn2-c2ccccc2Cl)c(OC)c1	inactive
Cc1sc2ncnc(SCC(=O)NCC3CCCO3)c2c1-c1ccc(Cl)cc1 (configuration not stated)	2.71% (inactive)
CS(=O)(=O)NC1c2cccc3cccc(c23)C1N1CCCCC1 (configuration not stated)	inactive
CC1CN(C(=O)C(C)Oc2ccc(Cl)cc2Cl)CC(C)O1 (configuration not stated)	inactive
Cc1ccc(-c2nn(C)c(=O)c3ccccc23)cc1CNC(=O)c1cccs1	inactive
Cc1cc(Oc2coc3cc(OCC(=O)Nc4ccccc4)ccc3c2=O)cc(C)c1Cl	inactive
COc1cc(C(=O)Nc2ccccc2C(=O)NCCc2ccccc2)cc(OC)c1OC	inactive
Cn1nc([N+](=O)[O-])nc1Sc1nnc(-c2ccccc2)o1	49.7% (inactive)
COc1ccc(-c2cc(C(=O)O)c3cc(Br)ccc3n2)c(OC)c1	inactive
CN1CCCC1c1cccnc1N (configuration not stated)	1.61% (inactive)
COc1ccc(NC(=S)N2CCN(c3ccc(F)cc3)CC2)c(OC)c1	inactive
O=[N+]([O-])c1ccccc1S(=O)(=O)N1CCN(c2ncccn2)CC1	inactive
Cc1ccc(-c2nnc(Nc3cccc(O)c3)c3ccccc23)cc1S(=O)(=O)NC(C)(C)CO	inactive
COC(=O)c1cccc(NC(=O)CCN2C(=O)c3ccccc3C2=O)c1	inactive
O=C(c1cc2n(n1)C(C(F)(F)F)CC(c1ccccc1)N2)N1CCCc2ccccc21 (configuration not stated)	inactive
Cc1ccc(Nc2nc(CSc3nnc(-c4ccccc4)o3)cs2)cc1	inactive
CCCN1CCN(CCCNC(=S)Nc2ccc(F)cc2)CC1	inactive
COc1ccc(C(=O)Nc2cccc(C(C)=O)c2)cc1I	inactive
CC1(C)Cc2nc3sc4c(=O)n(CC(=O)c5ccccc5)cnc4c3cc2CO1	0.12% (inactive)
CC1(C)NC(=O)N(CCCSc2ccc(Cl)cc2)C1=O	4.37% (inactive)

SMILES	inhibition
Cc1ccc(NC(=O)c2cccc(F)c2)cc1[N+](=O)[O-]	inactive
CC1(C)Cc2nc(N3CCCC3)c(C#N)cc2CO1	1.56% (inactive)
O=C(NC(=S)Nc1ccc2c(c1)Cc1ccccc1-2)c1ccc(Br)cc1	inactive
CC(=O)c1cccc(NC(=O)N2CCN(C(c3ccccc3)c3ccccc3)CC2)c1	inactive
COc1ccccc1NC(=O)c1c(NC(=O)c2ccccc2C)sc2c1CCCC2	inactive
COc1ccc(Oc2ccc(NS(=O)(=O)c3ccc(NC(C)=O)cc3)cc2)cc1	0.37% (inactive)
O=C(CNC(=O)C1CCCCC1)NNC(=O)c1ccc(Cl)cc1Cl	inactive
O=c1ccc2ccc(OCc3ccc(Br)cc3F)cc2o1	inactive
C=C1C2(C(=O)Nc3ccc(Br)cn3)CCC(C2)C1(C)C (configuration not stated)	0.92% (inactive)
COc1ccc(S(=O)(=O)N(C)CC(=O)NC2CCCCC2)cc1C	2.13% (inactive)
CCn1c(SCC(=O)Nc2cccc(F)c2C)nnc1-c1ccc(OC)cc1	inactive
Cc1ccc(-c2cc(C(=O)NC3=NCCS3)c3cc(Br)ccc3n2)o1	3.59% (inactive)
Cc1cccc(-n2c(CCc3ccccc3)nnc2SCC(=O)Nc2c(C)cc(C)cc2C)c1	7.24% (inactive)
O=[N+]([O-])c1ccc(NC(=S)NCCCn2ccnc2)cc1	inactive
COc1ccc(C)cc1N(CC(=O)NCc1ccc(Cl)cc1Cl)S(C)(=O)=O	inactive
O=S(=O)(NCCSc1ccccn1)c1ccc(Br)cc1	5.4% (inactive)
CCCCc1ccc(NC(=O)c2ccc3ccccc3c2)cc1	0.83% (inactive)
COc1ccc(N2CCN(c3nc(NCCc4ccc(OC)c(OC)c4)nc(N4CCOCC4)n3)CC2)cc1	40.6% (inactive)
CCCCc1ccc(NC(=S)N2CCN(C(=O)c3ccco3)CC2)cc1	inactive
O=C(c1cccs1)N1N=C(c2cccs2)CC1c1cccs1 (configuration not stated)	inactive
CCOc1ccc(C(=O)c2oc3ccccc3c2NC(=O)C2COc3ccccc3O2)cc1 (configuration not stated)	inactive
O=C(NCc1ccccn1)Nc1ccc2c(c1)OCO2	inactive

SMILES	inhibition
Cc1onc(-c2ccccc2Cl)c1C(=O)Nc1nc2ccc(Cl)cc2s1	inactive
COc1ccc2nc(NC(=O)CN3CCCCC3)sc2c1	3.2% (inactive)
CCSc1nc(-c2cccs2)cc(-c2cccs2)c1C#N	5.48% (inactive)
CCCC(C)c1nnc(NC(=O)CSCc2ccccc2)s1 (configuration not stated)	inactive
CC(C)NCC(O)Cn1c2c(c3ccccc31)CCCC2=O (configuration not stated)	inactive
CCN(CC)CCCNC(=S)Nc1ccc(Br)cc1	1.11% (inactive)
CS(=O)(=O)N(CC(=O)Nc1ccccc1C(=O)N1CCCC1)c1cccc(F)c1	inactive
Cc1ccc(CN2CCC(N3CCN(c4ccccc4F)CC3)CC2)cc1	inactive
COc1ccc(S(=O)(=O)N(C(C)=O)c2ccc3oc4c(c3c2)CCCC4)cc1[N+](=O)[O-]	6.65% (inactive)
O=C(CCCCC(=O)NC1=NCCS1)NC1=NCCS1	1.73% (inactive)
Cc1cc(Cl)ccc1OCC(=O)NCCCn1ccnc1	inactive
COc1ccc(OC)c(NC(=O)c2cccc(F)c2)c1	inactive
CCC(=O)Nc1nnc(SCC(=O)Nc2cccc(Cl)c2)s1	inactive
CC1=CC(c2ccc(Cl)cc2)n2ncnc2N1 (configuration not stated)	inactive
Cc1cc(C)c(NC(=O)COc2ccc(-c3ccccc3)cc2)c(C)c1	0.67% (inactive)
CN1C(=O)C2C(C1=O)N1C(c3cccs3)C3C(=O)N(C)C(=O)C3N1C2c1cccs1 (configuration not stated)	inactive
Cc1nnc(SCC(=O)Nc2cccc(Cl)c2Cl)n1-c1ccc(F)cc1	32.3% (inactive)
Cc1cc(NC(=O)Cc2ccc(Br)cc2)no1	inactive
O=C(CSc1nc2ccccc2[nH]1)Nc1ccc(Cl)cn1	inactive
Cc1c(NC(=O)CSc2nnnn2-c2ccc(O)cc2)c(=O)n(-c2ccccc2)n1C	inactive
Cc1ccc(CC(=O)Nc2ccc(S(=O)(=O)N3CCC(C)CC3)cc2)cc1	inactive
COc1cc(S(=O)(=O)NC(c2ccccc2)c2ccccc2)ccc1Cl	inactive

SMILES	inhibition
O=C(CSc1nnc(-c2ccncc2)n1-c1ccccc1)c1ccc(Cl)cc1	inactive
COc1ccc(CC(=O)NC(=S)N2CCOCC2)cc1	2.63% (inactive)
COc1ccc(Cl)cc1C(=O)Nc1cc(C(F)(F)F)ccc1N1CCOCC1	inactive
C=CCc1cc(OC)ccc1OCCN1CCN(C)CC1	inactive
O=C(c1csc2c1CCCC2)N1CCC2(CC1)OCCO2	inactive
C=CCN(c1ccc(C(=O)Nc2ccccc2-c2ccccc2)cc1)S(C)(=O)=O	inactive
CCc1ccc(OC(C)c2nnc(SCC(=O)Nc3ccc(C)c(C)c3)n2CC)cc1 (configuration not stated)	1.06% (inactive)
COc1ccc(OC)c(C2C(C#N)=C(N)OC(c3ccccc3)=C2C#N)c1 (configuration not stated)	inactive
Cc1ccc(C(=O)CCC(=O)Nc2ccccc2C)cc1C	inactive
Cc1ccc(NC(=O)CSc2nnc(N)s2)cc1	inactive
COc1ccccc1CNC(=O)c1cc(OC)c(OC)cc1OC	2.59% (inactive)
N#Cc1ccc(NC(=S)NCCN2CCOCC2)cc1	inactive
CC(C(=O)Nc1cccc(C(F)(F)F)c1)N(c1ccc(Oc2ccccc2)cc1)S(C)(=O)=O (configuration not stated)	12.4% (inactive)
O=C(C1CCN(C(=S)NC2CC2)CC1)N1CCCCCC1	inactive
Cc1ccc(C(C)C)c(OCC(=O)NNC(=S)NCCc2ccccc2)c1	inactive
COc1ccc(CNC(=O)C2CCCN2CCc2ccccc2)cc1OC (configuration not stated)	4.85% (inactive)
CCOC(=O)c1ccc(NC(=S)NNc2nc(C)cc(C)n2)cc1	inactive
CCOC(=O)C1=C(C)N=c2s/c(=C\c3c4ccccc4cc4ccccc34)c(=O)n2C1c1ccccc1Cl (configuration not stated)	inactive
Cc1cc(C)cc(C(=O)Nc2ccc(CN3CCOCC3)cc2)c1	inactive
CC(C)(C)C1(c2ccccc2)NC(=O)NC1=O (configuration not stated)	0.0333% (inactive)
CCN(CC)CC(=O)Nc1ccccc1OC	inactive
OCCNCCOc1ccc2ccccc2c1Br	inactive

SMILES	inhibition
N#C/C(=C\C=C\c1ccccc1Cl)c1nc2ccccc2[nH]1	inactive
C=CCn1c(SCC#CCO)nc2ccccc2c1=O	inactive
COc1ccccc1CCNC(=O)c1ccc(COCC(F)(F)C(F)F)cc1	inactive
CCCCOc1cccc(C(=O)NC(=S)Nc2cccnc2)c1	inactive
Cc1ccc(SCC(=O)Nc2ccc(S(=O)(=O)Nc3cccc(C(F)(F)F)c3)cc2)cc1	inactive
CCc1ccc(-n2c(C)cc(C=NO)c2C)cc1	17.1% (inactive)
COc1ccc(S(=O)(=O)N(CC(=O)NC2CC3CCC2C3)c2ccccc2)cc1OC (configuration not stated)	inactive
O=C1C2CCCCC2C(=O)N1c1n[nH]c(CCc2ccccc2)n1 (configuration not stated)	inactive
CCc1cccc(C)c1NC(=O)CN(c1ccc(C)c(C)c1)S(=O)(=O)c1ccc(Cl)cc1	inactive
COc1ccc(NC(=S)N2CCN(Cc3cccc(F)c3)CC2)c(OC)c1	inactive
O=C(NCc1ccc2c(c1)OCO2)Nc1ccc([N+](=O)[O-])cc1	inactive
c1ccc2c(c1)nc(-c1cscn1)n2Cc1ccc(-c2nn[nH]n2)cc1	inactive
COc1ccc(S(=O)(=O)Nc2cccnc2)cc1C	inactive
COc1cc(NC(=O)c2ccc(F)cc2)ccc1NC(=O)C(C)C	inactive
O=C(c1cn(-c2ccccc2)nc1-c1cccnc1)n1nnc2ccccc21	2.67% (inactive)
COc1ccc([N+](=O)[O-])cc1NC(=O)c1cc(-c2ccc(OC)c(OC)c2)nc2ccccc12	inactive
CCCN1CCN(C(=O)c2ccncc2)CC1	1.8% (inactive)
COc1ccc2c(c1)sc1nc(-c3cc4cccc(OC)c4oc3=O)cn12	inactive
Cc1ccc(OCCSC2=NN2c2cc(C)nc(N)n2)cc1	inactive
